The text below walks through data of PubChem BioAssay AID2075 (NMMLSC, 2009).

Calls of active or inactive are those of the source. No rule for the calls is given here.

For the assay, the target named is Apoptosis regulator Bcl-2 (Homo sapiens) (UniProt P10415). The experiment in a line: inhibitors of Bim-Bcl-2 binding, confirmation, biochemical, dose response, multiplexed HTS hits (AID 2075). The settings on record: bead-based flow cytometry, Bim peptide-Bcl-2 binding; series mostly up to 100 µM. (In general: A flow cytometer gives signals particle by particle.)
Sequence of Apoptosis regulator Bcl-2 (Homo sapiens) (P10415 whole entry, looked up): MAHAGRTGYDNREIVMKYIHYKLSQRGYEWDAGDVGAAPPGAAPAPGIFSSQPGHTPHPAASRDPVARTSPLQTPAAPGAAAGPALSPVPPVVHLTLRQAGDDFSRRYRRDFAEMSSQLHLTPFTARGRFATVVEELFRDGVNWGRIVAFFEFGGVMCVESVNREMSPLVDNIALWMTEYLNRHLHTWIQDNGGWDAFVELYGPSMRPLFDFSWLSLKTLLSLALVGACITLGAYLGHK
On to `Oc1ccc(NCc2ccccc2OCc2ccccc2)cc1`, for which the outcome was inactive.

With `CCOc1ccccc1CNc1ccc(O)cc1`, the molecule was classed as inactive.

Take `CCN(CC)c1ccc(NC(=O)c2ccccc2Br)cc1S(=O)(=O)Nc1ccccc1OC`: the molecule was called inactive.

As to `C=CS(=O)(=O)c1sc(Cl)c(N2CCOCC2)c1[N+](=O)[O-]`, the call was inactive.

On to `COc1ccc(N2C(=O)C(Cl)=C(Oc3cccc(OC)c3)C2=O)cc1`, for which the molecule was called inactive.

For the molecule `CNC(CC(=O)c1ccc([N+](=O)[O-])cc1)C(Cl)(Cl)Cl` (configuration not stated), the molecule was classed as inactive.

`COc1cc(CNc2ccc3[nH]c(=O)[nH]c3c2)cc(Br)c1OCC(=O)NC(C)(C)C`: the molecule was classed as inactive.

Turning to `O=c1c2c(n3nnnc3n1Cc1ccccc1)-c1ccccc1CC21CCCC1`, the call was inactive.

With `O=C1/C(=C\c2ccco2)NC(=S)N1c1ccccc1`, the molecule was called inactive.

As for `CCN(CC)c1ccc(NC(=O)c2ccccc2F)cc1S(=O)(=O)Nc1ccccc1OC`, the molecule was called inactive.

`Cc1cc(-c2cc(-c3ccc(Cl)cc3)nc(N)c2C#N)co1`: the molecule was called inactive.

Take `Cc1ccc(-c2cc(C(=O)Nc3nccs3)c3ccccc3n2)o1`: the call was inactive.

As to `O=C1C(Cl)=C(N2CCN(c3ccccc3[N+](=O)[O-])CC2)C(=O)c2ccccc21`, the molecule was classed as inactive.

As for `CNC1CCC(Br)CC(C(=O)/C=C/c2cccc(OC)c2OC)C1=O` (configuration not stated), the molecule was called inactive.

For `COc1ccccc1-n1c(-c2ccccc2)c[nH]c1=S`, the molecule was classed as inactive.

Regarding `CC(=O)Nc1ccc(-n2cc(-c3ccccc3)[nH]c2=S)cc1`, the call was inactive.

On to `CCN1C(=O)/C(=C\C=C2/C=CC=CN2CC)SC1=S`, for which the result was inactive.

Turning to `Cc1ccc(-c2cc(-c3ccc(C)o3)nc(N)c2C#N)cc1`, the call was inactive.

For the molecule `Cc1nnc(Sc2cc(NCCO)c([N+](=O)[O-])c3nonc23)s1`, the molecule was classed as inactive.

Regarding `O=C1c2ccccc2C(=O)N1CN(C(=O)COc1ccc(Cl)cc1Cl)c1cccc(F)c1`, the result was inactive.

On to `O=C(/C=C/c1ccc(-c2ccccc2[N+](=O)[O-])o1)c1ccccc1`, for which the call was inactive.

In the case of `CCN(CC)c1ccc(NC(=O)COc2ccccc2C)cc1S(=O)(=O)Nc1ccccc1OC`, the outcome was inactive.

With `O=C(Nc1nnc(COc2ccc(Cl)cc2)s1)c1ccco1`, the molecule was classed as inactive.

As for `COc1ccc(N2C(=O)C(Cl)=C(NC3C(=O)N(c4ccccc4)N(C)C3C)C2=O)cc1` (configuration not stated), the molecule was classed as inactive.

In the case of `COc1cc(N=C2SSNC2Cl)c(OC)cc1Cl` (configuration not stated), the molecule was classed as inactive.

Turning to `S=c1[nH]cc(-c2ccccc2)n1-c1ccccc1`, the outcome was inactive.

Consider `Cc1ccc(-c2cc(-c3ccc(F)cc3)c(C#N)c(N)n2)o1`, for which the molecule was called inactive.
